Compounds without any hit were thinned out: in the full panel of roughly 79,000, 15% have a hit. The source made the active and inactive calls. Cut-off read from the data, not from the text of the source: active = growth inhibition above about 70%; inactive = the rest. *1 amine or outer side, *2 acyl side, *3 side chain or, on linkers, in order; H or OH if unused. Where a SMILES comes first, the peptide text is derived from it. Bridges are numbered along the chain shown (N, C = ends). Roman numbers before positions name the chains, in order. [ ]: non-standard residue; d: D form. Actinocin(9to1) = Cc1c2oc3c(C)ccc(C(=O)[*:1])c3nc-2c(C(=O)[*:2])c(N)c1=O; X13 = O=C1CC(C(=O)[*:2])N([*:1])C1; NMeV = CN[CH](C(=O)O)C(C)C; Sar = CNCC(=O)O
Experiments:
[1] = NCI Yeast Anticancer Drug Screen. Data for the rad50 strain (AID 155);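 note: 0% = growth of vehicle-only cultures of the same strain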; settings: S. cerevisiae rad50 strain growth inhibition; at 50.0 µM; active compounds read high
Outline: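 Readout: growth inhibition relative to vehicle-treated cultures. Compound exposure was carried out in a genetically defined yeast strain deficient in DNA damage repair.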

[2] = NCI Yeast Anticancer Drug Screen. Data for the mec2-1 strain (AID 157); settings: S. cerevisiae mec2-1 strain, at 50.0 µM, active compounds read high
Outline: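 Readout is yeast growth inhibition, normalised to vehicle-treated controls, in the mec2-1 strain exposed to compound.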

[3] = NCI Yeast Anticancer Drug Screen. Data for the sgs1 mgt1 strain (AID 161);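 note: 0% = growth of cultures given vehicle only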; settings: S. cerevisiae sgs1 mgt1 strain, at 50.0 µM, active compounds read high
Outline: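 Growth of a repair-deficient yeast mutant was monitored after compound treatment and expressed as inhibition relative to vehicle-treated cultures.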

[4] = NCI Yeast Anticancer Drug Screen. Data for the cln2 rad14 strain (AID 165);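 note: 0% = growth equal to vehicle treated cultures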; settings: S. cerevisiae cln2 rad14 strain, at 50.0 µM, active compounds read high
Outline: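 Relative to vehicle controls, growth inhibition of compound-treated cln2 rad14 yeast was recorded.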

[5] = NCI Yeast Anticancer Drug Screen. Data for the bub3 strain (AID 167); settings: S. cerevisiae bub3 mutant strain, at 50.0 µM, active compounds read high
Outline: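 Readout: yeast growth inhibition, expressed relative to vehicle-only wells. The test organism is a mutant strain from a panel with lesions in DNA repair or checkpoint genes.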

[6] = NCI Yeast Anticancer Drug Screen. Data for the mlh1 rad18 strain (AID 175); settings: S. cerevisiae mlh1 rad18 strain growth inhibition; at 50.0 µM; active compounds read high
Outline: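 Test agents were incubated with a yeast strain of defined genotype (DNA damage repair defect). Inhibition of growth was derived by comparison with vehicle-exposed cultures.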

Measured: growth inhibition

CC(C)(C)CC(C)(C)c1ccc(OCCOc2ccccc2NS(=O)(=O)c2ccc(N)cc2)cc1
inactive: [1] 47.5% | [2] -0.35% | [3] 33.6% | [4] 1.1% | [5] 10.1% | [6] 23.6%

Nc1nnc(/C=C/c2ccc(Cl)cc2)o1
inactive: [1] -26.5% | [2] -8.15% | [3] -14.9% | [4] 2.9% | [5] -18.6% | [6] -11.3%

c1ccc2c(c1)C1CC3N=NC1C23 (stereo not given)
inactive: [1] 3.3% | [2] -1.35% | [3] -10.5% | [4] -20.1% | [5] 3.8% | [6] -3.95%

CCCCCCCCCCC(CCCCCCCCCC)=NN=C(CCCCCCCCCC)CCCCCCCCCC
inactive: [1] -41.4% | [2] 9.45% | [3] 1.35% | [4] 25.9% | [5] 1.1% | [6] -9.3%

CCOC(=O)Cn1c(=O)c2nc(SC)sc2n(-c2ccccc2)c1=O
inactive: [1] -19.9% | [2] 10.8% | [3] -37.1% | [4] 6.9% | [5] -1.45% | [6] 9.4%

O=C(Nc1ccc([N+](=O)[O-])cc1Cl)c1ccc(C(=O)Nc2ccc([N+](=O)[O-])cc2Cl)cc1
inactive: [1] -6.4% | [2] -1.75% | [3] -1.85% | [4] 31.3% | [5] 1.95% | [6] 0.55%

Cc1cccc(C)c1NC(=S)NC=C(C(N)=O)C(N)=O
inactive: [1] -26.1% | [2] -23.6% | [3] 12.7% | [4] 3.1% | [5] -14.4% | [6] 10.6%

O=C(Cc1nc2ccccc2o1)C(=O)Nc1ccc(Cl)cc1Cl
inactive: [1] 10.7% | [2] -4.6% | [3] 0.8% | [4] 17.1% | [5] -15.7% | [6] 16.2%

O=C1Nc2ccccc2C12OCCS2 (stereo not given)
inactive: [1] -4.1% | [2] 25.2% | [3] 17.2% | [4] -7.4% | [5] 5.25% | [6] 7.25%

COc1ccc(NNc2ccc(OC)cc2)cc1
inactive: [1] 0.95% | [2] 7.65% | [3] -4.7% | [4] 17.9% | [5] -5.1% | [6] -9.5%

CC(CCc1ccccc1)NC(=O)c1ccccc1 (stereo not given)
inactive: [1] 5% | [2] -40.1% | [3] -1.45% | [4] 11.2% | [5] 10.7% | [6] -16.6%

CCC(=O)n1ncc2ccc([N+](=O)[O-])cc21
inactive: [1] 3.45% | [2] 5.15% | [3] -2.8% | [4] -105% | [5] -4.45% | [6] -7.5%

c1ccc(CCN(c2ccccc2)c2ccccc2)cc1
inactive: [1] 21.1% | [2] -2.4% | [3] -11.2% | [4] 9.8% | [5] 7.55% | [6] 1.2%

CN(C)C(=S)/N=C1\SCS(=O)(=O)N1C
inactive: [1] 14.2% | [2] 6.55% | [3] -6% | [4] 7.7% | [5] -6.6% | [6] 9.15%

C[Si](C)(C)/C(=N/Nc1ccc([N+](=O)[O-])cc1[N+](=O)[O-])c1ccccc1
inactive: [1] -13.2% | [2] 9.9% | [3] -12.9% | [4] -13.6% | [5] -7.9% | [6] -7.15%

CCCCOC1NC(=O)Oc2ccccc21 (stereo not given)
inactive: [1] -9.35% | [2] 4% | [3] -3.15% | [4] -28.5% | [5] -4.95% | [6] 15.1%

CCOc1ccccc1N1C(=O)C(=O)C(c2nc3ccccc3o2)C(=O)C1=O
inactive: [1] -8.75% | [2] 4.3% | [3] -8.4% | [4] -15.9% | [5] 2.55% | [6] -3.2%

N#Cc1cc([N+](=O)[O-])ccc1NC(=O)C(=O)C(C(=O)/C=C/c1ccccc1)C1OC(=O)c2ccccc21 (stereo not given)
inactive: [1] -1.05% | [2] -15.9% | [3] -41.2% | [4] 5.55% | [5] -15.2% | [6] 8.95%

CSc1nc(NC2OC(CO)C(O)C(O)C2O)c(I)c(=O)n1C (stereo not given)
inactive: [1] 3.15% | [2] 1.85% | [3] -5.3% | [4] -6.25% | [5] -1.75% | [6] 27.7%

COC(=O)C1(c2ccccc2)Cc2ccccc2-c2ccccc21 (stereo not given)
inactive: [1] -24.1% | [2] -9.5% | [3] -10.2% | [4] -16.3% | [5] 26.1% | [6] -17%

COc1ccc(C2OC2C(=O)c2ccccc2)cc1 (stereo not given)
inactive: [1] 6.75% | [2] 0.7% | [3] 19.4% | [4] -14.2% | [5] 12.3% | [6] -1.25%

CCC(O)(Cc1ccc(OC)cc1)c1ccc(OC)cc1 (stereo not given)
inactive: [1] -33.1% | [2] -24.4% | [3] 14.8% | [4] 1.4% | [5] 11.7% | [6] -11.8%

NC(=O)C(=CN1C(=O)/C(=C/c2ccccc2O)SC1=S)C(N)=O
inactive: [1] -21.6% | [2] 2.9% | [3] 10.9% | [4] 28.4% | [5] -4.85% | [6] -24.1%

Cc1c(/C=N/N(C)C)oc2c1cc(O)c1ncccc12
inactive: [1] 2.95% | [2] -4.4% | [3] 20.4% | [4] -1.9% | [5] 4.65% | [6] 2.35%

Cc1c2oc3c(C)ccc(C(=O)NC4C(=O)NC(C(C)C)C(=O)N5CC(=O)CC5C(=O)N(C)CC(=O)N(C)C(C(C)C)C(=O)OC4C)c3nc-2c(C(=O)NC2C(=O)NC(C(C)C)C(=O)N3CC(=O)CC3C(=O)N(C)CC(=O)N(C)C(C(C)C)C(=O)OC2C)c(N)c1=O (stereo not given) (I: TV[X13][Sar][NMeV] / II: TV[X13][Sar][NMeV]; ester I:1-I:C, II:1-II:C; linker I:N-II:N via Actinocin(9to1); configuration not given here)
inactive: [1] -22.6% | [2] -1.65% | [3] -3.1% | [4] 52.4% | [5] -3.25% | [6] -42.8%

CC(C)=C(OC(=O)c1ccccc1)C(C)(CC(C)(C)C)C(C)(C)C (stereo not given)
inactive: [1] 13.1% | [2] -55.3% | [3] -10.3% | [4] -100% | [5] -26.5% | [6] 19.4%

CN1CCCC(NC(c2ccccc2)c2ccccc2)C1 (stereo not given)
inactive: [1] 25.4% | [2] 0.45% | [3] 23.9% | [4] -11.8% | [5] 34.5% | [6] 18.9%

O=C(O)C(Br)C1(Br)c2ccccc2-c2ccccc21 (stereo not given)
active: [1] 99.3% | [2] 99.7% | [3] 99.7% | [4] 95.4% | [5] 97.3% | [6] 99.6%

Cn1c(=S)c2[nH]c(SCCCc3ccccc3)nc2n(C)c1=O
inactive: [1] -19.4% | [2] -36% | [3] -5.8% | [4] -32.3% | [5] -25.9% | [6] 12.5%

Nc1c(Br)cc(Br)c(C(=O)O)c1Br
inactive: [1] 6.35% | [2] -16.1% | [3] 10.8% | [4] 2.8% | [5] -15.2% | [6] -1.75%

CC(Sc1nc2ccc(Cl)cc2[nH]1)C(=O)O (stereo not given)
inactive: [1] -11.8% | [2] -4% | [3] -0.9% | [4] -16.9% | [5] 12.9% | [6] -3.85%

CC12CC3CC(C)(C1)CC(CN=C(N)CS)(C3)C2
active: [1] 98.9% | [2] 99.5% | [3] 99.5% | [4] 99.2% | [5] 99.2% | [6] 99.3%

O=C(O)c1ccc2ccccc2c1C(=O)O
inactive: [1] 6.4% | [2] -1.6% | [3] 0.25% | [4] -6.55% | [5] -2.2% | [6] -1.7%

CSc1ccc(OC(=O)Nc2cc(Cl)ccc2C)cc1
inactive: [1] 4.35% | [2] 14.8% | [3] 25.9% | [4] -0.6% | [5] 38% | [6] 5.75%

CCC(=O)c1ccc2ccccc2c1
inactive: [1] 5.1% | [2] 3.75% | [3] -0.65% | [4] -10.1% | [5] -2.1% | [6] -0.55%

CCCCSCC(N)C(=O)OC (stereo not given)
inactive: [1] 19.1% | [2] -11.2% | [3] 4% | [4] -65.5% | [5] 3.75% | [6] 2.8%

O=C(Nc1nc(C23CC4CC(CC(C4)C2)C3)cs1)c1cc2cc(Br)cc(Br)c2oc1=O
inactive: [1] -8.75% | [2] -13.8% | [3] 23.3% | [4] 19.9% | [5] -12.8% | [6] -8.4%

N#CCCN(Cc1ccccc1)CN1C(=O)c2ccccc2C1=O
inactive: [1] 8.75% | [2] 5.5% | [3] 12.1% | [4] 17.9% | [5] 6.4% | [6] -10.3%

CC(=O)Nc1ccc(S(=O)(=O)n2c(=O)oc3cc(Br)ccc32)cc1
inactive: [1] 7.4% | [2] 3.35% | [3] -7% | [4] 2.35% | [5] 0.05% | [6] 0.65%

C=CCCC(C)(C(=O)OCC)C(=O)OCC
inactive: [1] 7.45% | [2] -15.8% | [3] -23.9% | [4] -30.3% | [5] 1.45% | [6] -11%

— PubChem BioAssay (NCI)
